# Test results published in PubChem BioAssay AID686971 (National Center for Advancing Translational Sciences (NCATS), 2013).
# Hit rate of the full screen: of about 360,000 compounds, about 7,500 (2.1%) were called active. Another 8% or so got no clear call; they are omitted. Calls follow the shape of the dose curve; as a rule, active = well fitted cell-killing curve with a large enough effect; inconclusive = small, poorly fitted or top-dose-only effect, or effect the other way, or another doubt; inactive = no such curve, though single readings can be large or run the other way. The entries come from a sample that favours actives as a whole. Where a call stands in place of a potency, no number is given.
# Assay: qHTS for induction of synthetic lethality in tumor cells producing 2HG: qHTS for the HT-1080-IDH1KD cell line
# Settings: HT-1080 IDH1 knockdown viability, ATP luminescence, 48 h; series mostly up to 46.1 µM
# In short: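 Using the IDH1-knockdown HT-1080 line run in the same batch and compound series as the NT line, viability after 48 h at 37 °C was determined by CellTiter-Glo luminescence and expressed as % activity.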
# Potency is read from the fitted curve at half-maximal effect.
row,SMILES,Potency
1,COc1ccc(-n2nnnc2-c2nc3ccccc3s2)cc1,inactive
2,CN(C)c1ccc(Nc2c3c4c(cccc4n(C)c2=O)C(=O)c2ccccc2-3)cc1,4.61 µM (active)
3,CCn1cc(CN2CCC(C(=O)Nc3cccc(-c4cccc(Cl)c4)c3)CC2)cn1,18.4 µM (active)
4,Cc1ccc2nc(N(CCN(C)C)C(=O)C3=COCCO3)sc2c1,inactive
5,COc1cc(-c2nnc(NC(=O)CS(=O)(=O)c3ccc(Cl)cc3)o2)cc(OC)c1OC,inactive
6,O=C(O)CC1=C(Nc2ccccc2)C(=O)N(c2ccccc2)C1c1ccc(Cl)cc1 (centres undefined),inactive
7,COC(=O)C1(C(=O)OC)C[C@H](c2ccccc2)N(Cc2ccccc2OC)[C@@H]1c1ccccc1,inactive
8,CCc1ccc(CNC(=O)C2CC(=O)N(CCc3ccc(C)cc3)C2)cc1 (centres undefined),inactive
9,OC[C@@H]1CN(Cc2ccc(-c3ccccc3)cc2)C[C@H](n2cnc3c(NC4CCCC4)ncnc32)O1,20.6 µM (active)
10,CC(=O)C[C@@H]1OC[C@H](CO)N1S(=O)(=O)c1ccc(C)cc1,inactive
11,COc1cc(OC)cc(C(=O)N[C@H](C(=O)Nc2nc3ccccc3[nH]2)C(C)C)c1,1.3 µM (active)
12,COc1cc2nnn(-c3ccncc3)c2cc1OC,inactive
13,CC(C)CCOc1ccc(C(=O)Nc2cc(S(=O)(=O)N3CCOCC3)ccc2N2CCOCC2)cc1,inactive
14,Oc1ccc(-c2nnc(Nc3ccccc3)c3ccccc23)cc1,inactive
15,CCOCCC(=O)Nc1ccc2c(c1)c(=O)n(C)n2-c1ccc2ccccc2c1,1.46 µM (active)
16,Cc1cccc(C(=O)Nc2ccc(C(=O)N/N=C/c3cccc(C)n3)cc2)c1,inactive
17,CC(=O)Nc1cnc(-c2ccc(O)cc2C)cn1,inactive
18,C[C@@H]1CN([C@@H](C)CO)C(=O)c2c(c3ccccc3n2C)-c2ccccc2CO[C@H]1CN(C)C(=O)C1CC1,inactive
19,COc1cc(CNc2ncnc3c2ncn3[C@H]2CN(Cc3cccs3)C[C@@H](CO)O2)cc(OC)c1OC,inactive
20,O=c1[nH]c2ccccc2n1C1CCN(CCOc2ccccc2)CC1,inactive
21,CCc1ccccc1NC(=O)CSc1nnc([C@@H](NC(=O)OC(C)(C)C)C(C)CC)o1 (some centres undefined),inactive
22,CC(Oc1ccc(Br)cc1)C(=O)NC1CCCCCC1 (centres undefined),inactive
23,CC1CCN(C(=O)CSc2nnc(-c3ccco3)n2N)CC1,inactive
24,O=C(NNC(=O)c1ccc(Cl)nc1)c1ccc(Br)cc1,inactive
25,C[C@H](CO)N1C[C@H](C)[C@@H](CN(C)Cc2ccc3c(c2)OCO3)OCc2cnnn2CCCC1=O,inactive

row,SMILES,Potency
1,COc1ccc(S(=O)(=O)N[C@@H]2C=C[C@@H](CC(=O)N3CCc4ccccc4C3)O[C@@H]2CO)cc1,inactive
2,Cc1ccc(S(=O)(=O)Nc2nc(C)cc(-n3nc(C)cc3C)n2)cc1,15.8 µM (active)
3,Oc1c(Cl)cc(Cl)c(Cl)c1Cc1c(O)c(Cl)cc(Cl)c1Cl,7.31 µM (active)
4,CC1(C)Cc2cccc(OCC(=O)NCc3ccccc3)c2O1,inactive
5,O=S1(=O)CC(N2CCC(Cc3ccccc3)CC2)CN1Cc1ccccc1 (centres undefined),inactive
6,O=C(NCc1ccc2c(c1)OCO2)c1cc(F)c(F)cc1Cl,inactive
7,CCOC(=O)[C@]12CCC=C1N(Cc1ccccc1)C(=O)[C@H](CC(=O)N1CCCC1)C2,inactive
8,COc1ccc(-c2[nH][nH]c(=O)c2NC(=O)c2ccc([N+](=O)[O-])cc2)cc1,inactive
9,CC1(C(=O)Nc2cccc3cccnc23)CCN1C(=O)CCC1CCCC1 (centres undefined),inactive
10,CCN(CC(=O)Nc1ccc(NC(C)=O)cc1)C(=O)C1CC(=O)N(c2ccc3c(c2)OCCO3)C1 (centres undefined),inactive
11,CCc1nc2c(OCC(=O)C(C)(C)C)cccn2c1N(C)C(=O)c1ccccc1F,inactive
12,CC(=O)NC1=NN(C(C)=O)C(C)(CCS(=O)(=O)c2ccc(Cl)c(Cl)c2)S1 (centres undefined),inactive
13,COc1ccc(-c2n[nH]c(C)c2-c2ccc(OC)c(OC)c2)c(O)c1,18.4 µM (active)
14,Cc1sc2ccccc2c1CNC[C@H]1O[C@@H](n2ccc(=O)[nH]c2=O)[C@H](O)[C@@H]1O,inactive
15,CCOC(=O)N1CCN(S(=O)(=O)c2ccc(OC)cc2)CC1,inactive
16,O=C1c2ccccc2NC(c2ccc(-c3cccc(Cl)c3)o2)N1O (centres undefined),20 µM (active)
17,CN(C)CCCOc1ccc(-c2ccc3nccn3c2)cn1,inactive
18,COC(=O)COc1cccc2c(=O)n(CC(=O)NCc3ccccc3)ccc12,2.31 µM (active)
19,O=C1CCC(=O)N1CCC(=O)N(C(=O)NC1CCCCC1)C1CCCCC1,inactive
20,Cn1c(NC(=O)c2ccccc2)nc2ccccc21,inactive
21,CCOC(=O)NC(=O)/C(C#N)=C\c1ccccc1,inactive
22,O=C(NCc1ccc(F)cc1)c1cc(C2CCCCN2C(=O)c2ccccn2)on1 (centres undefined),inactive
23,CC(C)(C)C(=O)c1c(N)[nH]c(C(=O)c2ccccc2)c1-c1ccc(F)cc1,inactive
24,C=CCOc1ccccc1CNn1c(C)n[nH]c1=S,inactive
